Records with an inconclusive call do not appear. Active and inactive are the calls of the source. How the source made its calls: active means hit-call score of the fitted dose curve at least 0.9, where 1 is the maximum; inconclusive means response in the unintended direction; inactive means score below 0.9.
Key:
[1] = Tanguay_ZF_120hpf_AXIS_legacy: (Legacy) Oregon State University Tanguay Lab 120 Hour Post-fertilization zebrafish Assay for Body Axis Malformation (AID 2283635);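 on AC50: potency for an increased fraction of larvae scored with body axis malformation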
Summary of the method: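 Dechorionated wild-type Tropical 5D zebrafish embryos, one per well, statically exposed from 6 hpf to 120 hpf at 28C in 0.64% DMSO final. Body axis malformation scored present/absent by brightfield microscopy at 120 hpf; dead embryos excluded.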

[2] = Tanguay_ZF_120hpf_EYE_legacy: (Legacy) Oregon State University Tanguay Lab 120 Hour Post-fertilization zebrafish Assay for Eye Malformation (AID 2283636);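 further: binary presence or absence of eye malformation scored by brightfield in 120 hpf larvae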
Summary of the method: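 5D wild-type embryos, pronase-dechorionated at 4 hpf; static exposure 6–120 hpf, 28C, dark; DMSO 0.64% final; 5uM trimethyltin chloride positive control. Binary eye-defect scoring at 120 hpf; dead embryos not scored.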

[3] = Tanguay_ZF_120hpf_SNOU_legacy: (Legacy) Oregon State University Tanguay Lab 120 Hour Post-fertilization zebrafish Assay for Snout Malformation (AID 2283637)
Summary of the method: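 Binary brightfield scoring of snout malformation at 120 hpf. Dechorionated 5D wild-type embryos, one per well, static exposure from 6 hpf at 28C, sealed and dark; final DMSO 0.64% (vol/vol), DMSO as baseline; 5uM trimethyltin chloride positive control.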

[4] = Tanguay_ZF_120hpf_JAW_legacy: (Legacy) Oregon State University Tanguay Lab 120 Hour Post-fertilization zebrafish Assay for Jaw Malformation (AID 2283638);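 on AC50: active means more embryos with jaw malformation than DMSO controls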
Summary of the method: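 Dechorionated Tropical 5D wild-type zebrafish embryos, one per well, exposed statically from 6 hpf to 120 hpf at 28C in 0.64% DMSO. Jaw malformation was scored by brightfield microscopy as present or absent. It was not scored in dead embryos.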

[5] = Tanguay_ZF_120hpf_OTIC_legacy: (Legacy) Oregon State University Tanguay Lab 120 Hour Post-fertilization zebrafish Assay for Otic Vesicle Malformation (AID 2283639)
Summary of the method: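 Brightfield scoring at 120 hpf, binary present/absent; DMSO negative control, 5uM trimethyltin chloride positive control. Static exposure at 28C, final DMSO 0.64% (vol/vol). Dead embryos not scored for malformation.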

[6] = Tanguay_ZF_120hpf_BRAI_legacy: (Legacy) Oregon State University Tanguay Lab 120 Hour Post-fertilization zebrafish Assay for Brain Malformation (AID 2283641)
Summary of the method: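 Tropical 5D wild-type zebrafish embryos exposed statically until 120 hpf at 28C, 0.64% DMSO final, sealed and dark. Brain malformation scored present/absent by brightfield at 120 hpf; dead embryos excluded. Trimethyltin chloride 5uM positive control.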

[7] = Tanguay_ZF_120hpf_PFIN_legacy: (Legacy) Oregon State University Tanguay Lab 120 Hour Post-fertilization zebrafish Assay for Pectoral Fin Malformation (AID 2283648);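 further: each larva judged yes or no for fin defect by brightfield with dead larvae skipped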
Summary of the method: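 Binary pectoral fin malformation call at 120 hpf by brightfield microscopy; 5D wild-type zebrafish, chorion removed at 4 hpf, one embryo per well from 6 hpf, static exposure at 28C; DMSO (0.64% final) as baseline.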

[8] = Tanguay_ZF_120hpf_CFIN_legacy: (Legacy) Oregon State University Tanguay Lab 120 Hour Post-fertilization zebrafish Assay for Caudal Fin Malformation (AID 2283649)
Summary of the method: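 Dechorionated Tropical 5D wild-type embryos, one per well from 6 hpf, static exposure to 120 hpf at 28C in 0.64% DMSO. Caudal fin malformation scored by brightfield as present/absent; not scored in dead embryos.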

[9] = Tanguay_ZF_120hpf_PE_legacy: (Legacy) Oregon State University Tanguay Lab 120 Hour Post-fertilization zebrafish Assay for Pericardial Edema (AID 2283640);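 on AC50: potency for increased incidence of pericardial edema versus DMSO baseline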
Summary of the method: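 Tropical 5D wild-type zebrafish embryos were statically exposed until 120 hpf at 28C, with 0.64% DMSO final. Pericardial edema was scored by brightfield as present or absent; endpoints were not scored in dead embryos.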

[10] = Tanguay_ZF_120hpf_SOMI_legacy: (Legacy) Oregon State University Tanguay Lab 120 Hour Post-fertilization zebrafish Assay for Somite Malformation (AID 2283647)
Summary of the method: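 Dechorionated Tropical 5D wild-type zebrafish embryos, one per well from 6 hpf, statically exposed at 28C to 120 hpf in 0.64% DMSO; somite malformation scored present/absent by brightfield; trimethyltin 5 uM positive control; dead embryos not scored.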

Measured: AC50

CCCCNC(=O)OCC#CI
inactive: [1] | [2] | [3] | [4] | [5] | [6] | [7] | [8]

Cc1c(F)c(F)c(COC(=O)C2C(/C=C(\Cl)C(F)(F)F)C2(C)C)c(F)c1F (stereo not drawn)
inactive: [8]
active: [1] 3.4 µM | [2] 3.05 µM | [3] 4.35 µM | [4] 2.75 µM | [5] 3.67 µM | [6] 2.6 µM | [7] 3.13 µM

CCNc1nc(Cl)nc(NC(C)C)n1
inactive: [1] | [2] | [3] | [4] | [5] | [6] | [7] | [8]

Cc1cc(Cl)ccc1OCC(=O)O
inactive: [1] | [2] | [3] | [4] | [5] | [6] | [7] | [8]

Fc1ccc(Oc2ccnc3cc(Cl)cc(Cl)c23)cc1
inactive: [1] | [2] | [3] | [4] | [5] | [6] | [7] | [8]

CCCC1COC(Cn2cncn2)(c2ccc(Cl)cc2Cl)O1 (stereo not drawn)
inactive: [1] | [5] | [7] | [8]
active: [2] 26.9 µM | [3] 25.2 µM | [4] 25.2 µM | [9] 30.4 µM | [6] 30.2 µM

O=C(O)c1nc(Cl)ccc1Cl
inactive: [1] | [2] | [3] | [4] | [5] | [9] | [6] | [7] | [8]

CS/C(C)=N/OC(=O)N(C)SN(C)C(=O)O/N=C(\C)SC
active: [1] 24.4 µM
inactive: [2] | [3] | [4] | [5] | [9] | [6] | [8]

COc1nc(NC(C)C)nc(NC(C)C)n1
inactive: [1] | [2] | [3] | [4] | [5] | [6] | [7] | [8]

C=CCC1=C(C)C(OC(=O)C2C(C=C(C)C)C2(C)C)CC1=O (stereo not drawn)
inactive: [1] | [2] | [3] | [4] | [5] | [6] | [7] | [8]

C=CC1(C)OC(=O)N(c2cc(Cl)cc(Cl)c2)C1=O (stereo not drawn)
inactive: [1] | [2] | [3] | [4] | [5] | [6] | [10] | [8]

CCCN(CCC)c1c([N+](=O)[O-])cc(S(N)(=O)=O)cc1[N+](=O)[O-]
inactive: [1] | [2] | [3] | [4] | [5] | [6] | [10] | [7] | [8]

CCCCC(CC)COC(=O)c1ccccc1C(=O)OCC(CC)CCCC (stereo not drawn)
inactive: [1] | [2] | [3] | [4] | [5] | [6] | [7] | [8]

CNC(=S)S
inactive: [1] | [2] | [3] | [4] | [5] | [9] | [6] | [7] | [8]

COC(=O)N(OC)c1ccccc1COc1ccn(-c2ccc(Cl)cc2)n1
inactive: [1] | [2] | [3] | [4] | [5] | [6] | [7] | [8]

CO/C=C(/C(=O)OC)c1ccccc1Oc1cc(Oc2ccccc2C#N)ncn1
inactive: [1] | [2] | [3] | [4] | [5] | [6] | [10] | [7] | [8]

CNC(=O)ON=CC(C)(C)SC
active: [1] 2.31 µM
inactive: [2] | [3] | [4] | [5] | [6] | [10] | [7] | [8]

CCOC(=O)C(Cl)Cc1cc(-n2nc(C)n(C(F)F)c2=O)c(F)cc1Cl (stereo not drawn)
active: [1] 4.23 µM | [2] 1.7 µM | [3] 4.26 µM | [4] 5.22 µM | [5] 1.82 µM | [9] 2.58 µM | [6] 2.91 µM | [7] 2.19 µM | [8] 5.09 µM

N#Cc1cc(Br)c(O)c(Br)c1
inactive: [1] | [2] | [3] | [4] | [5] | [6] | [7] | [8]

CC(C)(C)c1ccc(CSc2cnn(C(C)(C)C)c(=O)c2Cl)cc1
inactive: [1] | [2] | [3] | [4] | [5] | [6] | [7] | [8]

N#Cc1nn(-c2c(Cl)cc(C(F)(F)F)cc2Cl)c(N)c1S(=O)C(F)(F)F (stereo not drawn)
inactive: [2] | [3] | [4] | [5] | [6] | [7] | [8]
active: [1] 4.62 µM

OC(c1ccc(Cl)cc1)(c1cncnc1)c1ccccc1Cl (stereo not drawn)
inactive: [1] | [2] | [3] | [4] | [5] | [6] | [7] | [8]

CCCCOC(=O)c1ccccc1C(=O)OCCCC
inactive: [1] | [2] | [3] | [4] | [5] | [6] | [7] | [8]

CCc1nn(C)c(C(=O)NCc2ccc(C(C)(C)C)cc2)c1Cl
inactive: [1] | [2] | [5] | [6] | [7] | [8]
active: [3] 6.18 µM | [4] 4.39 µM

CN(C)C(=S)SSC(=S)N(C)C
inactive: [1] | [2] | [3] | [4] | [5] | [6] | [7] | [8]

O=C(Nc1ccccc1)Nc1ccnc(Cl)c1
inactive: [1] | [4] | [5] | [6] | [10] | [8]

CC(C)C1(C)N=C(c2nc3ccccc3cc2C(=O)O)NC1=O (stereo not drawn)
inactive: [2] | [3] | [4] | [5] | [6] | [7]

CCOc1cc(Oc2ccc(C(F)(F)F)cc2Cl)ccc1[N+](=O)[O-]
inactive: [1] | [3] | [4] | [9] | [7] | [8]

COc1cnc(OC)n2nc(NS(=O)(=O)c3c(OCC(F)F)cccc3C(F)(F)F)nc12
inactive: [1] | [2] | [3] | [4] | [5] | [7] | [8]

CCCCNC(=O)n1c(NC(=O)OC)nc2ccccc21
active: [2] 72.8 µM | [3] 56.7 µM | [4] 59.2 µM
inactive: [1] | [5] | [7] | [8]

CON(C)C(=O)Nc1ccc(Cl)c(Cl)c1
inactive: [1] | [2] | [3] | [4] | [5] | [6] | [7] | [8]

COC(=O)C(C)Oc1ccc(Oc2ccc(Cl)cc2Cl)cc1 (stereo not drawn)
inactive: [1] | [2] | [3] | [4] | [5] | [6] | [7] | [8]

CCOP(=S)(OCC)SCn1c(=O)oc2cc(Cl)ccc21
inactive: [1] | [2] | [3] | [5] | [6] | [7]

CCNc1nc(Cl)nc(NCC)n1
inactive: [1] | [2] | [3] | [4] | [5] | [6] | [7] | [8]

COC(=O)c1ccccc1C(=O)OC
inactive: [1] | [2] | [3] | [4] | [5] | [6] | [7] | [8]

N#CC(CCc1ccc(Cl)cc1)(Cn1cncn1)c1ccccc1 (stereo not drawn)
inactive: [1] | [3] | [4] | [5] | [6] | [7] | [8]

C=CCC1=C(C)[C@@H](OC(=O)[C@@H]2[C@@H](C=C(C)C)C2(C)C)CC1=O
inactive: [2] | [6] | [7] | [8]

CCON=C(CC)C1=C(O)CC(c2c(C)cc(C)cc2C)CC1=O (stereo not drawn)
inactive: [1] | [2] | [3] | [4] | [5] | [6] | [7] | [8]

COC(=O)C=C(C)OP(=O)(OC)OC
inactive: [1] | [2] | [3] | [4] | [6] | [7] | [8]

O=C(O)COc1nc(Cl)c(Cl)cc1Cl
inactive: [1] | [2] | [3] | [4] | [5] | [6] | [7] | [8]

Oc1ccccc1-c1ccccc1
inactive: [2] | [3] | [4] | [6] | [7] | [8]

CC(Oc1ccc(Cl)cc1Cl)C(=O)O (stereo not drawn)
inactive: [1] | [2] | [3] | [5] | [6] | [7] | [8]

CCOC(=O)CC(SP(=S)(OC)OC)C(=O)OCC (stereo not drawn)
inactive: [5] | [6]
active: [1] 34.6 µM | [2] 38.7 µM | [3] 38.1 µM | [4] 33.7 µM | [7] 34 µM | [8] 36.2 µM

COP(N)(=O)SC (stereo not drawn)
inactive: [3] | [5] | [6] | [8]

COP(=S)(OC)Oc1nc(Cl)c(Cl)cc1Cl
inactive: [1] | [2] | [5] | [6] | [7] | [8]
active: [4] 34 µM

CC(C)Oc1cc(-n2nc(C(C)(C)C)oc2=O)c(Cl)cc1Cl
inactive: [1] | [2] | [3] | [6] | [7] | [8]

C#CCOS(=O)OC1CCCCC1Oc1ccc(C(C)(C)C)cc1 (stereo not drawn)
inactive: [1] | [3] | [4] | [5] | [6] | [7] | [8]

CC1COC(Cn2cncn2)(c2ccc(Oc3ccc(Cl)cc3)cc2Cl)O1 (stereo not drawn)
active: [4] 26.6 µM | [7] 3.69 µM
inactive: [3] | [5] | [9]

Cc1ccc(-c2c(Cl)nc(C#N)n2S(=O)(=O)N(C)C)cc1
inactive: [1] | [2] | [3] | [4] | [5] | [6] | [7] | [8]

CC1=C(C(=O)Nc2ccccc2)SCCO1
inactive: [1] | [3] | [4] | [5] | [6] | [8]

COc1ccc(C(c2ccc(OC)cc2)C(Cl)(Cl)Cl)cc1
inactive: [1] | [2] | [3] | [4] | [9] | [6] | [7] | [8]

Reference: PubChem BioAssay (EPA / NIEHS)
